Source: PubChem BioAssay (EPA / NIEHS)
Values joined by “and” are separate entries in the source; they are usually repeats but may differ in a detail not shown here. Equal values may be shown once. A structure can be active in one record and inactive in another. Active and inactive are the calls of the source. How the source made its calls: active means hit-call score of the fitted dose curve at least 0.9, where 1 is the maximum; inactive means score below 0.9.

Experiments:
[1] = APR_HepG2_CellLoss_72hr: Apredica 72-hour HepG2 Assay for Cell Loss (AID 2282915); settings: high-content imaging
Procedure, shortened: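 Cell number comes from Hoechst 33342-labelled nuclei, imaged at 20x after 3.7% formaldehyde fixation. Dosing was 0.39–200 uM, ten concentrations in duplicate, 0.5% DMSO final, for 72 h. Bidirectional fit relative to DMSO baseline.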

[2] = APR_HepG2_P-H2AX_72hr: Apredica 72-hour HepG2 Assay for H2AX Phosphorylation (AID 2282916); settings: imaging, actives raise or lower the signal;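 further: phospho-histone H2A.x immunostain intensity per cell marking DNA damage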
Procedure, shortened: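 Phospho-H2A.x imaging endpoint in HepG2 after 72 hr compound exposure (0.39–200 uM, duplicate wells). Activity derived by bidirectional curve fitting with DMSO as baseline.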

[3] = APR_HepG2_MitoMembPot_72hr: Apredica 72-hour HepG2 Assay for Mitochondrial Membrane Potential (AID 2282917); settings: imaging, actives raise or lower the signal
Procedure, shortened: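 Membrane potential read by MitoTracker Red CMXRos (250 nM, 30 min, pre-fixation) fluorescence imaging of HepG2 after 72 hr exposure. Ten concentrations, 0.39–200 uM, duplicate wells, 0.5% DMSO; fitted in both directions against DMSO baseline.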

[4] = APR_HepG2_MicrotubuleCSK_72hr: Apredica 72-hour HepG2 Assay for Microtubule CSK Stabilty (AID 2282919); settings: HepG2 microtubule cytoskeleton, high-content imaging, actives raise or lower the signal
Procedure, shortened: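 High-content imaging of alpha-tubulin staining in fixed HepG2 cells after 72 hr treatment with ten concentrations from 0.39 to 200 uM (0.5% DMSO). Fitting was bidirectional against DMSO; taxol served as positive control.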

[5] = APR_HepG2_P-H2AX_24hr: Apredica 24-hour HepG2 Assay for H2AX Phosphorylation (AID 2282920); settings: high-content imaging, actives raise or lower the signal
Procedure, shortened: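 Human HepG2 liver cells, treated 24 hr with test chemicals (0.39–200 uM, final DMSO 0.5% v/v), are fixed and co-stained for phospho-H2A.x and c-Jun with Hoechst. Imaged intensity is fitted in both directions against DMSO controls.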

[6] = APR_HepG2_StressKinase_72hr: Apredica 72-hour HepG2 Assay for Stress Kinase (AID 2282921); settings: HepG2 stress kinase (phospho-c-Jun) imaging, actives raise or lower the signal
Procedure, shortened: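 Stress kinase signal reflects nuclear phospho-c-Jun staining in fixed, permeabilized cells exposed 72 h to compound at 0.39–200 uM; DMSO-normalized, fitted for increases or decreases.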

[7] = APR_HepG2_StressKinase_24hr: Apredica 24-hour HepG2 Assay for Stress Kinase (AID 2282922); settings: HepG2 stress kinase (phospho-c-Jun) imaging, actives raise or lower the signal
Procedure, shortened: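 High-content imaging of phospho-c-Jun immunofluorescence in fixed, permeabilized HepG2 cells after 24 h dosing. Ten concentrations, 0.39 to 200 uM, run in duplicate at 0.5% v/v DMSO; gain or loss of signal versus DMSO.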

[8] = APR_HepG2_p53Act_72hr: Apredica 72-hour HepG2 Assay for p53 Activation (AID 2282923); settings: high-content imaging, actives raise or lower the signal;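 further: average cellular p53 protein immunofluorescence intensity in HepG2 cells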
Procedure, shortened: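 Fixed-cell p53 staining (sheep primary, Cy5 secondary) measured by fluorescence imaging following 72 hr treatment at 0.39–200 uM in 0.5% DMSO; DMSO served as negative control and baseline.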

[9] = APR_HepG2_MitoMass_72hr: Apredica 72-hour HepG2 Assay for Mitochondrial Mass (AID 2282924); settings: high-content imaging, actives raise or lower the signal;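 further: MitoTracker Red CMXRos stain intensity per cell imaged as mitochondrial mass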
Procedure, shortened: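 Readout is imaged MitoTracker Red (250 nM, 30 min, pre-fixation) signal, fitted bidirectionally against DMSO baseline. Human HepG2 liver cells received compound 0.39–200 uM in duplicate for 72 hr, final DMSO 0.5%.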

[10] = APR_HepG2_NuclearSize_72hr: Apredica 72-hour HepG2 Assay for Nuclear Size (AID 2282925); settings: high-content imaging, actives raise or lower the signal
Procedure, shortened: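 Nuclear size was read by high-content imaging of Hoechst 33342 stain after formaldehyde fixation. Compounds ran 72 h on HepG2 at 0.39 to 200 uM, with final DMSO 0.5% v/v. Curves fitted both directions relative to DMSO control.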

[11] = ATG_CRE_CIS: Attagene CIS-FACTORIAL HepG2 Assay for human cAMP Responsive Element (CRE) binding protein 3 (AID 2282926); settings: HepG2 CRE cis-reporter, Attagene multiplexed mRNA; actives raise or lower the signal
Procedure, shortened: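 Liver-derived HepG2, transfected with a CRE-containing reporter panel, exposed 24 h; transcript levels sized and quantified by capillary electrophoresis of labelled amplicons; signal changes either way referenced to vehicle.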

[12] = biological target: CCAAT/enhancer-binding protein beta (Homo sapiens) (UniProt P17676); assay: ATG_C_EBP_CIS: Attagene CIS-FACTORIAL HepG2 Assay for human CCAAT/Enhancer Binding Protein (C/EBP) beta (AID 2282927); settings: HepG2 Attagene cis-factorial transcription factor reporter; actives raise or lower the signal
CCAAT/enhancer-binding protein beta (Homo sapiens), sequence (P17676 whole entry, looked up, the tested form may be a part): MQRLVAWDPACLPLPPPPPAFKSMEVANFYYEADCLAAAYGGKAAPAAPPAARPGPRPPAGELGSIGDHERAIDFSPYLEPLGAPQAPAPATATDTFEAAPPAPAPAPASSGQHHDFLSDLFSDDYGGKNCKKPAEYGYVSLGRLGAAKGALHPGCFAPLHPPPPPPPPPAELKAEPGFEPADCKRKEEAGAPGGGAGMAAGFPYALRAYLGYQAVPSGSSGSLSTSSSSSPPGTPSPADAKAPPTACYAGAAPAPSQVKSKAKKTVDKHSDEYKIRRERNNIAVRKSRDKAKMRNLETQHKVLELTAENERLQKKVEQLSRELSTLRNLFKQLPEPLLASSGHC
Procedure, shortened: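 Endogenous C/EBPb-driven reporter transcripts measured in transfected human HepG2 cells at 24 h via RT-PCR and capillary electrophoresis of labelled fragments. Activity fitted in both directions relative to DMSO baseline.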

[13] = ATG_CMV_CIS: Attagene CIS-FACTORIAL HepG2 Assay for human CMV (Internal Marker) (AID 2282928); settings: HepG2 CMV promoter reporter, transcription factor profiling; actives raise or lower the signal;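 further: endpoint acts as a background internal control marker rather than a target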
Procedure, shortened: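 24 h chemical treatment, HepG2 with transient multi-reporter transfection; RNA → oligo(dT) RT → PCR → 6-FAM extension → HpaI digest → CE fluorescence. Bidirectional fit, DMSO negative control.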

[14] = ATG_DR4_LXR_CIS: Attagene CIS-FACTORIAL HepG2 Assay for human Liver X Receptor (LXR), DR4 submotif (AID 2282929); settings: HepG2 Attagene DR4 cis-reporter, mRNA transcription; actives raise or lower the signal
Procedure, shortened: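 Measures endogenous transcription factor activity via a DR4-driven reporter transcript in human HepG2 cells. Compounds incubated 24 h; mRNA quantified by RT-PCR and capillary electrophoresis, analysed as gain or loss of signal versus DMSO.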

[15] = biological target: Aryl hydrocarbon receptor (Homo sapiens) (UniProt P35869); assay: ATG_Ahr_CIS: Attagene CIS-FACTORIAL HepG2 Assay for human Aryl Hydrocarbon Receptor (Ahr) (AID 2282930); settings: HepG2 AhR cis-factorial reporter transcription; actives raise or lower the signal
Aryl hydrocarbon receptor (Homo sapiens), sequence (P35869 whole entry, looked up): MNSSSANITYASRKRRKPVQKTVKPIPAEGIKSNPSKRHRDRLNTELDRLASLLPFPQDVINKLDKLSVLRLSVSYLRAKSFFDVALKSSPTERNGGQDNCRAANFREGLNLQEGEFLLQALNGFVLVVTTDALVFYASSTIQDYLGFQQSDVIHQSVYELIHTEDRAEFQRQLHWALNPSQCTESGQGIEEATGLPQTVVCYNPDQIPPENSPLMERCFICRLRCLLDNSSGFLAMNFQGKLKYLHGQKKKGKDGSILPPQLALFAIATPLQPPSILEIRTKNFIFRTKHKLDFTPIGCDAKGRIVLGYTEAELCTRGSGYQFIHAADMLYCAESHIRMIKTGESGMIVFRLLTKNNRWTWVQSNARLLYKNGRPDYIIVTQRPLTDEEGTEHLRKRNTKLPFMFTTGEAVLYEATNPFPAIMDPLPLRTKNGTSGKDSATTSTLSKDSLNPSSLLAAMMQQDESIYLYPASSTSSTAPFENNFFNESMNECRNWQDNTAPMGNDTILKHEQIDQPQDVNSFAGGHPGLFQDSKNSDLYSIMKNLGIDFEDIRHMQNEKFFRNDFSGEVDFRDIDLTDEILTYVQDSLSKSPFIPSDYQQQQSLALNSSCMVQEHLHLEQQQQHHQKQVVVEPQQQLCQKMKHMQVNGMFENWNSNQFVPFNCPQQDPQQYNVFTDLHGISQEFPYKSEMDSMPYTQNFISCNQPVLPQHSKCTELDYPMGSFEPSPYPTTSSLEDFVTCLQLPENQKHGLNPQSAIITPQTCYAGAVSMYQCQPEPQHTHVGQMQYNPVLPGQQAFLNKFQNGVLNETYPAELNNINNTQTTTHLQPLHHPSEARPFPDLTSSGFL
Procedure, shortened: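 Reporter mRNA levels, quantified by RT-PCR and fluorescent capillary electrophoresis, reflect endogenous AhR transcriptional activity in HepG2 cells carrying transfected cis-promoter reporter constructs. Readout at 24 h post-dose; gain or loss fitted against DMSO baseline.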

[16] = ATG_AP_1_CIS: Attagene CIS-FACTORIAL HepG2 Assay for human Activator Protein 1 (AP-1) (AID 2282931); settings: HepG2 Attagene cis-factorial AP-1 reporter mRNA; actives raise or lower the signal
Procedure, shortened: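 Bidirectional concentration-response fitting against DMSO controls. Underlying signal: reporter mRNA from cis-promoter constructs in transiently transfected HepG2, measured after 24 h by RT-PCR and capillary electrophoresis.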

[17] = ATG_AP_2_CIS: Attagene CIS-FACTORIAL HepG2 Assay for human Activator Protein 2 (AP-2) (AID 2282932); settings: HepG2 AP-2 cis-reporter, Attagene transcription factor profiling; actives raise or lower the signal
Procedure, shortened: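 Transiently transfected HepG2 cells are exposed to chemical for 24 h. Reporter transcripts are then measured as fluorescence following RT-PCR and capillary separation, and gain- or loss-of-signal is fitted relative to DMSO.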

[18] = ATG_BRE_CIS: Attagene CIS-FACTORIAL HepG2 Assay for human Bone Morphogenetic Protein (BMP) Response Element (BRE) (AID 2282933); settings: HepG2 BMP response element reporter, Attagene transcription factor profiling; actives raise or lower the signal
Procedure, shortened: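 HepG2 cells transiently transfected with multiplexed cis-element reporter units were dosed with chemical for 24 h. Reporter mRNA was measured by RT-PCR with fluorescent labelling, HpaI digestion and capillary electrophoresis; bidirectional fitting relative to DMSO.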

[19] = biological target: Retinoic acid receptor alpha (Homo sapiens) (UniProt P10276); assay: ATG_DR5_RAR_CIS: Attagene CIS-FACTORIAL HepG2 Assay for human Retinoic Acid Receptor Alpha (RARE), DR5 submotif (AID 2282934); settings: HepG2 Attagene cis-factorial RARE DR5 reporter, mRNA; actives raise or lower the signal;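 on AC50: reporter responds to endogenous RAR alpha beta and gamma in HepG2 not RARA alone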
Retinoic acid receptor alpha (Homo sapiens), sequence (P10276 whole entry, looked up): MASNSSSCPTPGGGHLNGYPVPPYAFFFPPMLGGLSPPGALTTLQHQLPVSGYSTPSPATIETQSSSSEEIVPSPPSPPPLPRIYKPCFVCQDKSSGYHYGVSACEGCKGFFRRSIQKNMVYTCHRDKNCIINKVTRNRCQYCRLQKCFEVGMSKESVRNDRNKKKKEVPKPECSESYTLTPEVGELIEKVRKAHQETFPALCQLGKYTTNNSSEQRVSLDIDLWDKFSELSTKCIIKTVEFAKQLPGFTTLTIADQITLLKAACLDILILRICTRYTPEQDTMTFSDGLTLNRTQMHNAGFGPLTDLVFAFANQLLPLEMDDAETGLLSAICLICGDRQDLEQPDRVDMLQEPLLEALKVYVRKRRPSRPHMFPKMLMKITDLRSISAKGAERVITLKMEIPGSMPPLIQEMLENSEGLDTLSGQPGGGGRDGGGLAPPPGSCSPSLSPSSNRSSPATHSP
Procedure, shortened: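 Reporter transcripts from a DR5-regulated unit, measured via RT-PCR plus capillary electrophoresis, reflect endogenous RAR activity in transiently transfected human HepG2 liver cells. Exposure lasted 24 h; gain or loss of signal scored against DMSO.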

[20] = biological target: Transcription factor E2F1 (Homo sapiens) (UniProt Q01094); assay: ATG_E2F_CIS: Attagene CIS-FACTORIAL HepG2 Assay for human E2F Transcription Factor 1 (AID 2282935); settings: HepG2 Attagene cis-reporter, E2F reporter RNA transcripts; actives raise or lower the signal
Transcription factor E2F1 (Homo sapiens), sequence (Q01094 whole entry, looked up): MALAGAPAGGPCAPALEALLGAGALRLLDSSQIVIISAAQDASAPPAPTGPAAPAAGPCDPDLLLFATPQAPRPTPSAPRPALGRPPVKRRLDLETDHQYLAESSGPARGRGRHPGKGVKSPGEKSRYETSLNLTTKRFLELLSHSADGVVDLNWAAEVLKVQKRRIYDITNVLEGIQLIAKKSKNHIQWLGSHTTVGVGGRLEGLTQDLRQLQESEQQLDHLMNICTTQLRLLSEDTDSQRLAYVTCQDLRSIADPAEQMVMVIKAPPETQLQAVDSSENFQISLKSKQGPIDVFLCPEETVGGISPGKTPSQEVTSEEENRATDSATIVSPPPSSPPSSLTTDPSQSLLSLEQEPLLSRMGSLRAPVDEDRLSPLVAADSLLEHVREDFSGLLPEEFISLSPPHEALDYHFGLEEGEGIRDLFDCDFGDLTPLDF
Procedure, shortened: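 Fluorescent RT-PCR products, digested with HpaI for 2 h at 37 C, are separated by capillary electrophoresis. Source RNA comes from transfected HepG2 cultures treated for 24 h.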

Measured: AC50

CC(=O)[O][Hg][c]1ccccc1
inactive: [3] | [10] | [13] | [14] | [15] | [16] | [17] | [18] | [20]
active: [1] 3.19 µM | [2] 3.55 µM | [4] 2.44 µM | [5] 1.74 µM | [6] 7.33 µM | [7] 88.1 µM | [8] 4.66 µM | [9] 83.5 µM | [11] 2.79 µM | [12] 1.64 µM | [19] 1.24 µM

NC(=S)Nc1ccccc1
inactive: [11] | [12] | [13] | [14] | [15] | [16] | [17] | [18] | [19] | [20]

Oc1c(I)cc(I)cc1I
active: [13] 49.3 µM | [15] 34.5 µM | [17] 63.7 µM | [18] 43.2 µM
inactive: [11] | [12] | [14] | [16] | [19] | [20]

O=c1[nH]c(=O)[nH]c(=O)[nH]1
inactive: [1] | [2] | [4] | [5] | [6] | [7] | [8] | [9] | [10] | [11] | [12] | [13] | [14] | [15] | [16] | [17] | [19] | [20]
active: [3] 99.5 µM

NC(=O)O
active: [1] 3.92 µM | [2] 4.73 µM | [4] 3.05 µM | [5] 9.46 µM | [6] 3.02 µM | [7] 4.39 µM | [8] 3.66 µM | [10] 23.5 µM
inactive: [3] | [9] | [11] | [12] | [13] | [14] | [15] | [16] | [17] | [18] | [20]

Oc1cccc2cccnc12
active: [1] 2.66 µM | [2] 16.9 µM | [6] 18.8 µM | [8] 4.12 µM | [9] 3.1 µM | [13] 139 µM | [15] 165 µM | [16] 24.8 µM
inactive: [3] | [4] | [5] | [7] | [10] | [11] | [12] | [13] | [14] | [15] | [16] | [17] | [20]

O=C(O)C(Cl)(Cl)Cl
inactive: [1] | [2] | [3] | [4] | [5] | [6] | [7] | [8] | [9] | [10] | [12] | [13] | [14] | [16] | [17] | [18] | [19] | [20]
active: [1] 110 µM | [5] 106 µM | [9] 162 µM

ClCC(Cl)CCl
inactive: [1] | [2] | [3] | [4] | [5] | [6] | [7] | [8] | [9] | [10] | [11] | [12] | [13] | [14] | [16] | [17] | [18] | [19] | [20]

COc1cccc(C=O)c1
inactive: [11] | [12] | [13] | [14] | [15] | [16] | [17] | [18] | [19] | [20]

CC(C)(C)CC(C)(C)c1ccc(O)cc1
inactive: [2] | [3] | [4] | [5] | [6] | [7] | [8] | [9] | [10] | [11] | [12] | [13] | [14] | [16] | [17] | [18] | [20]
active: [1] 43.4 µM | [13] 17.1 µM and 18 µM | [14] 14.4 µM | [16] 19.4 µM

COS(=O)(=O)c1ccc(C)cc1
inactive: [11] | [12] | [13] | [14] | [15] | [16] | [17] | [18] | [19] | [20]

O=C(O)C(F)(F)C(F)(F)C(F)(F)C(F)(F)C(F)(F)C(F)(F)F
inactive: [3] | [4] | [5] | [7] | [11] | [12] | [13] | [14] | [15] | [16] | [17] | [18] | [19] | [20]
active: [1] 14.5 µM | [2] 13.6 µM | [6] 97.8 µM | [8] 10.2 µM | [9] 13 µM | [10] 6.95 µM

O=C1C2(Cl)C3(Cl)C4(Cl)C(Cl)(Cl)C5(Cl)C3(Cl)C1(Cl)C5(Cl)C24Cl (stereo not drawn)
inactive: [3] | [4] | [9] | [11] | [12] | [13] | [14] | [15] | [16] | [17] | [18] | [19] | [20]
active: [1] 22.5 µM | [2] 113 µM | [5] 46.6 µM | [6] 106 µM | [7] 60.5 µM | [8] 10.5 µM | [10] 24.1 µM | [11] 14.3 µM | [12] 17.7 µM | [13] 2.8 µM | [14] 2.8 µM and 4.23 µM | [16] 3.57 µM and 3.03 µM | [17] 18.4 µM | [19] 20.9 µM | [20] 11.1 µM
